The source of these data is ChEMBL document CHEMBL3988442, “University of Dundee, Small-Polar-MMV Screening Library” (2021).

Molecules are shown by their SMILES. Among all 48,000 compounds or so, about 13,000 (27%) showed an effect of 50% or more. The list shows a part of the results.

This experiment concerns Wolbachia pipientis. The experiment can be described thus: Anti-Wolbachia Cell-Based Screen. Format: functional. Details: scale not given: in the data most compounds retested in dose-response had high values. The conditions noted are these: 5 µM.
On to `O=C(c1cnc2ccccn12)N1CCCC(c2ccn[nH]2)C1` (centres undefined), for which the “Percent Effect” value is given as 107.7%. As for `NC(=O)Cc1ccc(NC(=O)C2CCOCC2)cc1`, the figure is -3.616%; as for `CN(C(=O)Nc1cccc(C#N)c1)C1CCN(c2ccccn2)CC1`, -13.99%; as for `COCCN1CCN(C(=O)C(c2cccc(F)c2)N(C)C)CC1` (centres undefined), -2.953%. As to `CC(C)CN1CCC(C(=O)NCCNC(=O)c2ccoc2)CC1`, the “Percent Effect” value is given as 9.069%. `CCc1ncc2c(n1)CN(C(=O)Cc1cc(OC)cc(OC)c1)C2`: the “Percent Effect” value is -17.96%. As for `Cc1nc2ccc(C(=O)N3CCN(CCO)[C@@H]4CS(=O)(=O)C[C@@H]43)cc2o1`, the figure is -12.01%. In the case of `CC(C)C1CN(c2ncccn2)CCC(=O)N1CC1CC1` (centres undefined), the “Percent Effect” value is given as -33.18%. As for `O=C(Cc1cccs1)N1CCOCC1CO` (centres undefined), the figure is -3.953%; as for `Cc1ccc(CN(Cc2c[nH]cn2)C2CC(C)(C)NC(C)(C)C2)o1.O=C(O)CC(O)(CC(=O)O)C(=O)O`, 1.098%; as for `C=C(C)COc1ccccc1CNCCc1c[nH]cn1`, -1.538%.

On to `CC(=O)Nc1ccc([C@@H](O)[C@H]2COCC(=O)N2CC(C)C)cc1`, for which the “Percent Effect” value came to -7.535%. As for `COCCN1C[C@@H]2CN(c3cnccn3)C[C@@H]2C1=O`, the figure is -23.71%; as for `Cn1cc(CN2CCC3(CCCN(C(=O)c4cnccn4)C3)C2)cn1` (centres undefined), 7.413%; as for `CC(C)c1n[nH]c(C2CN(C(=O)c3cc(C4CC4)on3)CCO2)n1` (centres undefined), 113.9%.

Regarding `CCCc1nnc(N(C)CC2CCN(CC(C)C)CC2)o1`, the “Percent Effect” value was -8.883%. As for `O=C(CN(Cc1ccccc1)CC1CCOCC1)Nc1nccs1`, the figure is -5.546%; as for `CS(=O)(=O)N1Cc2ccnn2CC(C(=O)NCc2cccnc2)C1.O=C(O)C(F)(F)F.O=C(O)C(F)(F)F` (centres undefined), 101.4%; as for `Cc1ccccc1-c1csc2c(=O)[nH]c(N3CCCC(C(=O)O)C3)nc12` (centres undefined), 12.14%.

On to `CCOC[C@@H]1CC[C@H]2[C@H](CCN2C(=O)c2cnccn2)O1`, for which the “Percent Effect” value was 112.7%. With `CN(C)c1nccc(C2CCN(C3CCCCC3O)CC2)n1` (centres undefined), the “Percent Effect” value was 139.6%. As for `COCCNC(=O)Cn1ccc2sc(C)cc2c1=O`, the figure is 165.3%; as for `CC(c1cncs1)N(C)Cc1ccc(CCC(C)(C)O)cc1` (centres undefined), -1.575%. As to `Cc1cccc(CN(Cc2ccccn2)Cc2ncc(C(C)(C)C)o2)c1`, the “Percent Effect” value was -46.43%.

For `CCOc1ncnc2c1CCN(C(=O)CN(C)C)CC2.O=C(O)C(F)(F)F`, the “Percent Effect” value is reported as -0.06996%.

With `COc1c(CNCc2cccc(Cn3cncn3)c2)c(C)nn1C`, the “Percent Effect” value amounted to 94.36%.

Turning to `O=C(c1ccc(S(=O)(=O)NC2CCC2)cc1)N1CC[C@H]2CNC[C@H]21`, the “Percent Effect” value is listed as -0.3981%. As for `Cc1ccc(C(=O)NCCCN(C(C)C)S(C)(=O)=O)c(=O)[nH]1`, the figure is 16.76%. As for `COc1ccc2c(c1)OCC(Cc1ccc(N(C)C)nc1)C2` (centres undefined), the figure is -17.41%. As for `COc1ccccc1NC(=O)c1[nH]nc(C(C)C)c1Br`, the figure is -4.147%; as for `CCOCCN(C)C(c1cccnc1)c1ccc(F)cc1F` (centres undefined), -0.1699%; as for `Cc1noc(C2CCCCN2C(=O)C2CCN(C(C)C)CC2)n1` (centres undefined), -32.36%. `CCc1n[nH]c(C2CN(C(=O)c3cc4c(s3)CCCC4)CCO2)n1` (centres undefined): the “Percent Effect” value is recorded as -2.74%. `CCn1nc(C)c(NC(=O)c2cc(NC(=O)C(C)C)n(C)n2)c1C`: the “Percent Effect” value is 2.528%.

Turning to `COc1ccc2c(c1)OCC(Cc1ccnc(N)n1)C2` (centres undefined), the “Percent Effect” value is on record as -14.38%. For the compound `CN(c1ncnc2sccc12)C1CCCN(c2cccnn2)C1` (centres undefined), the “Percent Effect” value is reported as 17%.

Take `O=C1CNc2ncnc(Nc3cnn(Cc4ccccc4)c3)c2N1`: the “Percent Effect” value was 115.8%. As for `Cc1ccc(C(=O)N2CC(=O)N(Cc3ccco3)CC(O)C2)cc1` (centres undefined), the figure is 118.6%; as for `Cn1cccc1C(=O)N1CCCCC1c1[nH]ncc1S(C)(=O)=O` (centres undefined), 102.3%.

As to `NC(=O)c1cc(C2CCCN(C(=O)CCc3cccs3)C2)n[nH]1` (centres undefined), the “Percent Effect” value was determined as 95.12%. With `CN(Cc1ccco1)C(=O)[C@@]12CNC[C@@H]1CN(C1CCCC1)C2`, the “Percent Effect” value was found to be -1.971%. Consider `CSc1nnc(C2CCN(C(=O)N3CCCC3)CC2)n1C(C)C`, for which the “Percent Effect” value is listed as 114%. Regarding `CC(CN(C)C(=O)c1cn(C)nc1-c1ccc(F)cc1F)C(=O)O` (centres undefined), the “Percent Effect” value is reported as -1.433%. As for `COCc1nnn2c1CN(C(=O)c1c[nH]cn1)CCC2`, the “Percent Effect” value is recorded as -0.6058%.

For `Cc1nc(C)n(CC2CN(CC(=O)Nc3cccnc3)CCO2)n1` (centres undefined), the “Percent Effect” value is reported as 9.573%. As for `O=C(O)c1cc(S(=O)(=O)Nc2ccc(F)cc2F)cc2c1OCCO2`, the figure is 104.7%. With `CSCCC(=O)N1CCC(Oc2cc(C)ccc2F)(C(=O)O)CC1`, the “Percent Effect” value is given as 3.058%. As for `Cc1ccc(NC(=O)N2CC[C@@H](O)C2)c(-c2nc(C3CC3)no2)c1`, the figure is 101.9%; as for `O=C(c1coc(CN2CCN(c3ccccc3F)CC2)n1)N1CCCC1`, -9.887%; as for `COc1ccc(OC)c(CN2CCC(c3cc(O)nc(C)n3)C2)c1` (centres undefined), 99.72%. As for `CN(CCCO)Cc1cc(Cl)ccc1OCC(O)CN1CCCCCC1` (centres undefined), the figure is 86.94%; as for `O=S(=O)(CC1CCOCC1)NCc1ncc(-c2ccccc2)o1`, -9.674%. In the case of `Cc1cc(NS(=O)(=O)c2cnc3onc(C)c3c2)no1`, the “Percent Effect” value was -3.715%.

Consider `COc1cccc(CN2CC(O)CN(C(=O)C(C)(C)C)CC2=O)c1OC` (centres undefined), for which the “Percent Effect” value came out at 116.9%.
